The panel holds about 79,000 compounds, 15% with a hit somewhere; the sample as a whole holds those more often. The source made the active and inactive calls. No stated cut-off is given here; in the data, active means growth inhibition above about 70%; inactive means the rest.
Legend:
[1] = NCI Yeast Anticancer Drug Screen. Data for the rad52 strain (AID 147);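 further: 0% = growth of vehicle-treated control cultures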; conditions: S. cerevisiae rad52 mutant growth inhibition, stronger effect = higher value
Summary of the method: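 Read-out: growth inhibition versus vehicle-treated controls. Cells were a DNA repair-deficient yeast strain treated with compounds.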

[2] = NCI Yeast Anticancer Drug Screen. Data for the wt1 strain (AID 149);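 further: 0% = growth of vehicle-treated wt1 cultures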; conditions: S. cerevisiae wt1 strain (SPY 50644) growth inhibition, stronger effect = higher value
Summary of the method: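 Each compound is tested on wt1 yeast and the loss of growth versus vehicle gives the inhibition value.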

[3] = NCI Yeast Anticancer Drug Screen. Data for the rad50EPP+ strain (AID 151);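 further: 0% = growth of vehicle-treated control cultures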; conditions: S. cerevisiae rad50 mutant strain, stronger effect = higher value
Summary of the method: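 Growth inhibition read against vehicle controls in rad50EPP+ yeast, a strain altered in DNA damage repair, after compound exposure.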

[4] = NCI Yeast Anticancer Drug Screen. Data for the mgt1 strain (AID 153); conditions: S. cerevisiae mgt1 mutant growth inhibition, stronger effect = higher value
Summary of the method: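 mgt1 yeast grown with test compound; read-out is growth inhibition versus vehicle-treated cultures.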

[5] = NCI Yeast Anticancer Drug Screen. Data for the rad50 strain (AID 155);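 further: 0% = growth of vehicle-only cultures of the same strain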; conditions: S. cerevisiae rad50 strain growth inhibition, stronger effect = higher value
Summary of the method: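 Vehicle-treated cultures provide the reference for the growth inhibition reported for compound-exposed, repair-deficient yeast.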

[6] = NCI Yeast Anticancer Drug Screen. Data for the mec2-1 strain (AID 157); conditions: S. cerevisiae mec2-1 strain, stronger effect = higher value
Summary of the method: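 Yeast mec2-1 mutant treated with compound. Readout: growth inhibition vs vehicle controls.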

[7] = NCI Yeast Anticancer Drug Screen. Data for the rad14 strain (AID 159);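 further: 0% = growth of vehicle-treated control cultures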; conditions: S. cerevisiae rad14 strain growth inhibition, stronger effect = higher value
Summary of the method: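 Inhibition of growth is reported for a repair-deficient yeast mutant following compound treatment, calculated relative to cultures that received vehicle.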

[8] = NCI Yeast Anticancer Drug Screen. Data for the sgs1 mgt1 strain (AID 161);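 further: 0% = growth of cultures given vehicle only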; conditions: S. cerevisiae sgs1 mgt1 strain, stronger effect = higher value
Summary of the method: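 Test agents were incubated with a DNA-repair-mutant yeast strain. Growth was then read and compared against vehicle-treated controls.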

[9] = NCI Yeast Anticancer Drug Screen. Data for the CLN2oe strain (AID 163);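 further: 0% = growth of vehicle-only control cultures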; conditions: S. cerevisiae CLN2oe strain, stronger effect = higher value
Summary of the method: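 Read-out: yeast growth inhibition, expressed relative to vehicle-only controls. The strain bears an engineered cell-cycle alteration.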

[10] = NCI Yeast Anticancer Drug Screen. Data for the cln2 rad14 strain (AID 165);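 further: 0% = growth equal to vehicle treated cultures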; conditions: S. cerevisiae cln2 rad14 strain, stronger effect = higher value
Summary of the method: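 cln2 rad14 yeast strain; compound exposure; growth inhibition read vs vehicle controls.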

[11] = NCI Yeast Anticancer Drug Screen. Data for the bub3 strain (AID 167); conditions: S. cerevisiae bub3 mutant strain, stronger effect = higher value
Summary of the method: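 Mutant yeast screening strain plus compound; vehicle-treated cultures serve as the 0% inhibition reference.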

[12] = NCI Yeast Anticancer Drug Screen. Data for the wt2 strain (AID 169); conditions: S. cerevisiae wt2 strain growth inhibition, stronger effect = higher value
Summary of the method: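 Read-out: growth inhibition versus vehicle-treated control cultures after compound exposure of the yeast strain.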

[13] = NCI Yeast Anticancer Drug Screen. Data for the mlh1 strain (AID 171);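 further: 0% = growth of vehicle-treated control cultures of the same strain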; conditions: S. cerevisiae mlh1 strain growth inhibition, stronger effect = higher value
Summary of the method: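 Read-out: growth inhibition versus vehicle controls. Strain: engineered yeast with a defined DNA repair or cell cycle defect, compound-treated.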

[14] = NCI Yeast Anticancer Drug Screen. Data for the sgs1 strain (AID 173);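 further: 0% = growth of vehicle-only control cultures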; conditions: S. cerevisiae sgs1 mutant, stronger effect = higher value
Summary of the method: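 Read-out: yeast growth inhibition relative to vehicle controls, following compound exposure of a strain with a defined DNA repair/cell cycle alteration.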

[15] = NCI Yeast Anticancer Drug Screen. Data for the mlh1 rad18 strain (AID 175); conditions: S. cerevisiae mlh1 rad18 strain growth inhibition, stronger effect = higher value
Summary of the method: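 Yeast w/ defined DNA-repair lesions; compound exposure; growth vs vehicle controls → % inhibition.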

[16] = NCI Yeast Anticancer Drug Screen. Data for the rad18 strain (AID 177); conditions: S. cerevisiae rad18 mutant growth inhibition, stronger effect = higher value
Summary of the method: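 Readout: growth inhibition vs vehicle controls. Cells: genetically altered yeast strain, DNA repair defect.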

[17] = at 5.0 µM (retest, dose inferred, filed as 0.5)
[18] = at 50.0 µM (retest, dose inferred, filed as 5.0)

Measured: growth inhibition

Cc1cc(I)ccc1N
inactive: [1]; at 1.2 µM 24% | [1]; at 3.7 µM 4% | [1]; at 11.0 µM 24% | [2]; at 1.2 µM -8% | [2]; at 3.7 µM 2% | [2]; at 11.0 µM -8% | [3]; at 1.2 µM -24% | [3]; at 3.7 µM -11% | [3]; at 11.0 µM -8% | [3]; at 33.0 µM 20% | [4]; at 1.2 µM 36% | [4]; at 3.7 µM 5% | [4]; at 11.0 µM 28% | [5]; at 1.2 µM -31% | [5]; at 3.7 µM -13% | [5]; [17] 50% | [5]; at 11.0 µM -13% | [6]; at 1.2 µM -3% | [6]; at 3.7 µM 4% | [6]; [17] 51% | [6]; at 11.0 µM -2% | [7]; at 1.2 µM 1% | [7]; at 3.7 µM -15% | [7]; at 11.0 µM -1% | [8]; [17] -1% | [9]; at 1.2 µM -10% | [9]; at 3.7 µM -15% | [9]; at 11.0 µM -3% | [10]; [17] 46% | [10]; at 50.0 µM 62.1% | [11]; at 1.2 µM 1% | [11]; at 3.7 µM -7% | [11]; [17] 27% | [11]; at 11.0 µM 11% | [12]; at 1.2 µM -28% | [12]; at 3.7 µM -10% | [12]; at 11.0 µM -13% | [13]; at 1.2 µM 25% | [13]; at 3.7 µM 13% | [13]; at 11.0 µM 10% | [14]; at 1.2 µM 19% | [14]; at 3.7 µM 5% | [14]; at 11.0 µM 4% | [15]; [17] 41% | [16]; at 1.2 µM -18% | [16]; at 3.7 µM -4% | [16]; at 11.0 µM -15%
active: [1]; at 33.0 µM 92% | [1]; at 100.0 µM 87% | [2]; at 33.0 µM 86% | [2]; at 100.0 µM 91% | [3]; at 100.0 µM 74% | [4]; at 33.0 µM 93% | [4]; at 100.0 µM 85% | [5]; at 33.0 µM 91% | [5]; [18] 79% | [5]; at 50.0 µM 85.6% | [5]; at 100.0 µM 93% | [6]; at 33.0 µM 87% | [6]; [18] 87% | [6]; at 50.0 µM 88.2% | [6]; at 100.0 µM 92% | [7]; at 33.0 µM 93% | [7]; at 100.0 µM 92% | [8]; [18] 92% | [8]; at 50.0 µM 89.3% | [9]; at 33.0 µM 79% | [9]; at 100.0 µM 86% | [10]; [18] 93% | [11]; at 33.0 µM 90% | [11]; [18] 90% | [11]; at 50.0 µM 86.8% | [11]; at 100.0 µM 94% | [12]; at 33.0 µM 88% | [12]; at 100.0 µM 94% | [13]; at 33.0 µM 89% | [13]; at 100.0 µM 92% | [14]; at 33.0 µM 90% | [14]; at 100.0 µM 91% | [15]; [18] 73% | [15]; at 50.0 µM 85.6% | [16]; at 33.0 µM 85% | [16]; at 100.0 µM 87%

From PubChem BioAssay (NCI)
